In the library only some 0.37% were active in any assay of this set; here they are far more common.
Rac1 mut GTP: modulators of GTP binding to human Rac1 activated mutant | AID 764 | GST-Rac1 activated beads, fluorescent GTP binding, flow cytometry; actives lie on both sides; 100% means binding = to untreated wells | P63000 | percent activity (GTP binding), % at 10 µM | 190,000 compounds, 0.11% hits;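 active = GTP binding at least 20 percentage points away from the 100% baseline, in either direction, so actives lie on both sides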
Rac1 wt GTP bind: alters GTP binding to wildtype human Rac1; 190,000 compounds, 0.27% hits; GST-Rac1 beads, fluorescent GTP binding, flow cytometry; actives lie on both sides; 0 = cold GTP competed, 100 = untreated; GTP binding activity (% of control), % at 10 µM; P63000;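 active = GTP binding activity at least 20 points away from the 100% control level, either lower or higher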
Cdc42 wt: human Cdc42 wildtype GTP binding change, either direction; P60953; GST-Cdc42 beads, Bodipy-GTP binding, flow cytometry; actives lie on both sides; percent activity (GTP binding), % at 10 µM; 190,000 compounds, 0.2% hits; AID 761;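 active = percent activity GTP binding at least 20 points away from the 100% baseline, either down as inhibitor or up as activator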;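 also: median bead fluorescence of bound Bodipy-FL-GTP at 100 nM; 0% = excess unlabeled GTP control and 100% = no compound control; below 100% means less GTP binding so inhibitor and above means activator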
Target sequence (P60953 whole entry, looked up): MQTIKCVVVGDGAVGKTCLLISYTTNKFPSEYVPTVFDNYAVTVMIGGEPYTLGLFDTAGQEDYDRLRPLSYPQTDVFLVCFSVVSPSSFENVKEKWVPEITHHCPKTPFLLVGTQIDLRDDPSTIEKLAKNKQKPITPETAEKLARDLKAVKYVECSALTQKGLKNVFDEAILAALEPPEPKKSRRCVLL
HRas wt GTP bind: changes GTP binding to wildtype human HRas; P01112; GST-Ras wt beads, Bodipy-FL-GTP binding, flow cytometry; actives lie on both sides; GTP binding activity, % at 10 µM; 190,000 compounds, 0.14% hits; AID 759;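 active = GTP binding activity at least 20% away from the 100% baseline, either lowered as inhibitor or raised as activator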;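 also: 0% = unlabeled GTP competition control and 100% = no-compound control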
Target sequence (P01112 whole entry, looked up): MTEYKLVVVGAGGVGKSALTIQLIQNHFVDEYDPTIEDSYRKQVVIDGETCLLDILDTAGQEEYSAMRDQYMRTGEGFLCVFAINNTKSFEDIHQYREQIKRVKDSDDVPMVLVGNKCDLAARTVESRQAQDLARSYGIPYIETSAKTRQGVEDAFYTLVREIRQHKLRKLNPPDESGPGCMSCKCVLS
Rab7 wt GTP bind: alters GTP binding to wildtype dog Rab7. AID 758. GST-Rab7 beads, fluorescent GTP binding, flow cytometry; actives lie on both sides; untreated = 100%, excess cold GTP = 0%. GTP binding activity (percent of control), % at 10 µM. 190,000 compounds, 0.055% hits;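 active = fluorescent GTP binding to Rab7 beads changed by at least 20 points from the 100% baseline, either direction, mostly lower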;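 also: median green fluorescence of bound Bodipy-FL-GTP per Rab7 bead population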
Rab2 wt GTP: changes GTP binding to wildtype dog Rab2A, up or down | 190,000 compounds, 0.19% hits | GST-Rab2 wt beads, Bodipy-GTP binding, flow cytometry | P61105 | GTP binding activity, % at 10 µM | AID 760;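 active = GTP binding activity at least 20 points away from 100%, either lowered or raised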;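 also: 0% = beads with excess unlabeled GTP and 100% = no-compound control corrected for plate trend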
The depositor's hits bear a star; [ ] = another dose, or the depositor's remark.

COc1ccc(Nc2nc(-c3c(C)nc4ncccn34)cs2)cc1 was read as Rac1 mut GTP 83, Rac1 wt GTP bind 65*, Cdc42 wt 76*, HRas wt GTP bind 77*, Rab7 wt GTP bind 84 and Rab2 wt GTP 76*.
Screening CC(OCC(O)CN(C)Cc1nc2ccccc2c(=O)[nH]1)c1ccc(Cl)cc1 (stereo not given) returned Rac1 mut GTP 96, Rac1 wt GTP bind 94, Cdc42 wt 96, HRas wt GTP bind 95, Rab7 wt GTP bind 97 and Rab2 wt GTP 96.
COc1cc(/C=N/NC(=O)Nc2cccc3nsnc23)cc(OC)c1OC was read as Rac1 mut GTP 75*, Rac1 wt GTP bind 76*, Cdc42 wt 56*, HRas wt GTP bind 58*, Rab7 wt GTP bind 80 and Rab2 wt GTP 59*.
Screening O=C(Nc1nnc(-c2ccccc2Cl)o1)c1nc2ccccc2s1 returned Rac1 mut GTP 96, Rac1 wt GTP bind 99, Cdc42 wt 100, HRas wt GTP bind 97, Rab7 wt GTP bind 95 and Rab2 wt GTP 98.
`COc1ccc(C(=O)CSc2ccc3nnc(-c4cccnc4)n3n2)cc1` gave Rac1 mut GTP 96, Rac1 wt GTP bind 88, Cdc42 wt 92, HRas wt GTP bind 98, Rab7 wt GTP bind 101 and Rab2 wt GTP 95.
COc1ccc(OCC(=O)Nc2ccc3nc(C)sc3c2)cc1 was read as Rac1 mut GTP 94, Rac1 wt GTP bind 96, Cdc42 wt 96, HRas wt GTP bind 96, Rab7 wt GTP bind 107 and Rab2 wt GTP 97.
Screening Clc1ccc(Cn2ncc3c(N4CCOCC4)ncnc32)cc1 returned Rac1 mut GTP 98, Rac1 wt GTP bind 102, Cdc42 wt 95, HRas wt GTP bind 97, Rab7 wt GTP bind 99 and Rab2 wt GTP 59*.
Screening CSc1ccc(Cl)c(C(=O)OCC(=O)Nc2ccccc2OC(F)F)c1 returned Rac1 mut GTP 98, Rac1 wt GTP bind 103, Cdc42 wt 101, HRas wt GTP bind 100, Rab7 wt GTP bind 100 and Rab2 wt GTP 97.
For O=[N+]([O-])c1cc(Cc2ccccc2)cc(C=Nc2ccc(N3CCOCC3)cc2)c1O the results were Rac1 mut GTP 62*, Rac1 wt GTP bind 75*, Cdc42 wt 78*, HRas wt GTP bind 77*, Rab7 wt GTP bind 71* and Rab2 wt GTP 64*.
`Cc1cccc(NCC(O)Cn2cnc3c2c(=O)n(C)c(=O)n3C)c1` (stereo not given) gave Rac1 mut GTP 104, Rac1 wt GTP bind 107, Cdc42 wt 116, HRas wt GTP bind 114, Rab7 wt GTP bind 106 and Rab2 wt GTP 115.
For Cc1cc(/C=c2\sc3nc4ccccc4n3c2=O)c(C)n1-c1ccc(C(=O)O)cc1 the results were Rac1 mut GTP 76*, Rac1 wt GTP bind 81, Cdc42 wt 78*, HRas wt GTP bind 88, Rab7 wt GTP bind 94 and Rab2 wt GTP 85.
Screening CCOc1cc(/C=N/NC(=O)c2cc(-c3cccnc3)nc3ccccc23)ccc1O returned Rac1 mut GTP 88, Rac1 wt GTP bind 78*, Cdc42 wt 83, HRas wt GTP bind 86, Rab7 wt GTP bind 99 and Rab2 wt GTP 83.
`NS(=O)(=O)c1ccc(N2N=C(c3ccccc3)CC2c2ccc(F)cc2)cc1` (stereo not given) gave Rac1 mut GTP 96, Rac1 wt GTP bind 94, Cdc42 wt 89, HRas wt GTP bind 97, Rab7 wt GTP bind 93 and Rab2 wt GTP 94.
Screening NC(=O)NOCc1ncc(C(F)(F)F)cc1Cl returned Rac1 mut GTP 104, Rac1 wt GTP bind 120*[activator], Cdc42 wt 117, HRas wt GTP bind 111, Rab7 wt GTP bind 105 and Rab2 wt GTP 113.
`C/C(=N\NC(=O)c1c[nH]c2ccccc12)c1ccc(C)o1` gave Rac1 mut GTP 92, Rac1 wt GTP bind 79*, Cdc42 wt 84, HRas wt GTP bind 84, Rab7 wt GTP bind 92 and Rab2 wt GTP 85.
`Cc1ccccc1Nc1n[nH]c(C)c1[N+](=O)[O-]` gave Rac1 mut GTP 100, Rac1 wt GTP bind 99, Cdc42 wt 98, HRas wt GTP bind 97, Rab7 wt GTP bind 98 and Rab2 wt GTP 99.
For CCC(=O)Nc1nc(-c2ccc3c(c2)OCCO3)cs1 the results were Rac1 mut GTP 100, Rac1 wt GTP bind 103, Cdc42 wt 103, HRas wt GTP bind 100, Rab7 wt GTP bind 102 and Rab2 wt GTP 101.
COc1ccc(C(=O)NC(=S)N2CC(C)OC(C)C2)cc1 (stereo not given) was read as Rac1 mut GTP 98, Rac1 wt GTP bind 137*[activator], Cdc42 wt 154*[activator], HRas wt GTP bind 91, Rab7 wt GTP bind 93 and Rab2 wt GTP 98.
O=C(COC(=O)/C=C/c1cccc([N+](=O)[O-])c1)NCc1ccc2c(c1)OCO2 was read as Rac1 mut GTP 79*, Rac1 wt GTP bind 85, Cdc42 wt 82, HRas wt GTP bind 88, Rab7 wt GTP bind 98 and Rab2 wt GTP 82.
For Cc1ccc(/C=C2\SC(=S)N(Cc3ccccc3)C2=O)o1 the results were Rac1 mut GTP 88, Rac1 wt GTP bind 89, Cdc42 wt 88, HRas wt GTP bind 89, Rab7 wt GTP bind 89 and Rab2 wt GTP 90.
Screening COc1cccc(Nc2c(F)c(F)c(F)c(F)c2C(=O)O)c1 returned Rac1 mut GTP 116, Rac1 wt GTP bind 131*[activator], Cdc42 wt 123*[activator], HRas wt GTP bind 113, Rab7 wt GTP bind 113 and Rab2 wt GTP 113.
Screening COCCNc1nc(=S)[nH]c2cc(OC)c(OC)cc12 returned Rac1 mut GTP 83, Rac1 wt GTP bind 71*, Cdc42 wt 68*, HRas wt GTP bind 71*, Rab7 wt GTP bind 79* and Rab2 wt GTP 69*.
For Cc1ccsc1/C=N/NC(=O)c1ccc(-n2cccc2)cc1 the results were Rac1 mut GTP 97, Rac1 wt GTP bind 97, Cdc42 wt 97, HRas wt GTP bind 100, Rab7 wt GTP bind 107 and Rab2 wt GTP 102.
For CCOC(=O)c1cnc(SCc2ccc(C)cc2)nc1N the results were Rac1 mut GTP 104, Rac1 wt GTP bind 120*[activator], Cdc42 wt 107, HRas wt GTP bind 103, Rab7 wt GTP bind 101 and Rab2 wt GTP 105.
Cc1nc(Nc2ccc(C(=O)O)cc2)nc(Nc2ccc(C(=O)O)cc2)c1[N+](=O)[O-] was read as Rac1 mut GTP 77*, Rac1 wt GTP bind 62*, Cdc42 wt 55*, HRas wt GTP bind 60*, Rab7 wt GTP bind 84 and Rab2 wt GTP 55*.
For O=C(Nc1nccs1)c1ccc(-c2cccc([N+](=O)[O-])c2)o1 the results were Rac1 mut GTP 86, Rac1 wt GTP bind 76*, Cdc42 wt 82, HRas wt GTP bind 84, Rab7 wt GTP bind 102 and Rab2 wt GTP 84.
CNc1ncc(C(=O)c2ccccc2)s1 was read as Rac1 mut GTP 99, Rac1 wt GTP bind 101, Cdc42 wt 101, HRas wt GTP bind 102, Rab7 wt GTP bind 99 and Rab2 wt GTP 99.

High-throughput results: PubChem BioAssay, NMMLSC
